The source of these data is PubChem BioAssay AID2316 (Broad Institute, 2010).

The campaign covered roughly 29,000 compounds. Fewer than 10 were called active. The rule behind the calls is not given here. A selection follows.

The assay in a line: reversal of PD-1 mediated T-cell inhibition, primary screen, luminescence, primary human CD4 T cells, PD-L1 beads (AID 2316).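 Note: 0% = median vehicle wells and 100% = positive control.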 The conditions noted are these: CellTiter-Glo 96 h, hits give high values.
For the compound `Cc1ccc(S(=O)(=O)Nc2ccc3c(c2)C(=O)N([C@H](C)CO)C[C@H](C)[C@@H](CN(C)S(=O)(=O)c2cccs2)O3)cc1`, the activation is -1.04% (inactive).
Next, `CC(C)CSc1nnc(CSCc2nc(-c3ccc(Cl)cc3)cs2)n1C`: 1.7% (inactive); `CS(=O)(=O)N(CC(=O)Nc1ccc(F)c(Cl)c1)C1CCCCC1`: 0.469% (inactive); `CC(C)NC(=O)N(C)C[C@@H]1Oc2ccc(NS(=O)(=O)c3ccccc3)cc2C(=O)N([C@@H](C)CO)C[C@H]1C`: 1.49% (inactive).
Next, `C[C@H]1CN([C@@H](C)CO)C(=O)Cc2cc(NC(=O)CCCCCC(=O)Nc3ccccc3N)ccc2O[C@H]1CN(C)C(=O)Nc1ccc(F)cc1`: 0.894% (inactive); `Cc1noc(C)c1S(=O)(=O)N(C)C[C@@H]1Oc2c(NS(=O)(=O)c3cn(C)cn3)cccc2C(=O)N([C@H](C)CO)C[C@@H]1C`: 1.65% (inactive).
Next, `O=c1c2ccccc2nc(SCc2ccc(F)cc2)n1-c1ccccc1`: -10.1% (inactive); `COC(=O)c1ccc(C(=O)OC)c(NC(=O)COc2ccc(C)cc2)c1`: -5.39% (inactive).
As for `O=C(Nc1ccc(C23CC4CC(CC(C4)C2)C3)cc1)c1cccs1`, the activation was 0.396% (inactive).
Next, `C/C=C1\C2C=C(C)CC1(N)c1ccc(=O)[nH]c1C2` (configuration not stated): 0.91% (inactive).
Next, `COc1cccc2cc(C(=O)Nc3sc4c(c3C(N)=O)CCCCC4)c(=O)oc12`: 3.77% (inactive).
Take `COc1ccc(S(=O)(=O)Nc2ccc3c(c2)C(=O)N([C@H](C)CO)C[C@@H](C)[C@H](CN(C)S(=O)(=O)c2ccc(C)cc2)O3)cc1`: the activation was 0.261% (inactive).
Next, `COc1ccc(Oc2ccc(NC(=O)CCC(=O)O)cc2)cc1`: 0.302% (inactive).
`C[C@@H]1CN([C@H](C)CO)C(=O)Cc2cc(NC(=O)Cc3ccccc3)ccc2O[C@@H]1CN(C)Cc1ccccc1`: the activation is 1.25% (inactive).
Next, `O=C(CN1CCOCC1)Nc1sc2c(c1C(=O)Nc1ccc(Br)cc1)CCC2`: -2.1% (inactive); `C[C@@H]1CN([C@@H](C)CO)C(=O)c2cc(NS(=O)(=O)c3ccc(Cl)cc3)ccc2O[C@H]1CN(C)S(=O)(=O)c1cn(C)cn1`: -1.79% (inactive); `COc1cc(C=Nc2ccc(Cl)cc2)ccc1OC(=O)/C=C/c1cccs1`: -0.177% (inactive).
Next, `CCO/C([O-])=N\c1c[n+](N2CCOCC2)no1`: 0.71% (inactive).
Next, `C[C@@H]1CN([C@H](C)CO)C(=O)c2cc(NC(=O)Cc3ccccc3)ccc2O[C@@H]1CN(C)CC1CCCCC1`: -0.76% (inactive).
In the case of `C[C@@H]1CCCCO[C@@H](CN(C)C(=O)NC2CCCCC2)[C@@H](C)CN([C@H](C)CO)C(=O)c2cc(NC(=O)CCCCCC(=O)Nc3ccccc3N)ccc2O1`, the activation is 0.709% (inactive).
Next, `Cc1ccc(-n2c(C)nc3sc4c(c3c2=O)CCC4)cc1`: -4.12% (inactive).
Under `CC(=O)c1cccc(NC(=O)CN(c2ccc(F)c(Cl)c2)S(C)(=O)=O)c1` stands 2.89% (inactive); under `C[C@@H]1CN([C@H](C)CO)C(=O)Cc2cc(NC(=O)C3CCCCC3)ccc2O[C@@H]1CN(C)Cc1ccc(C(F)(F)F)cc1`, -3.12% (inactive).
As for `CC1=Nn2c(Cn3nnc4ccccc43)nnc2SC1`, the activation was 0.665% (inactive).
As to `CC(=O)c1cccc(NC(=O)CN(C2CCCCC2)S(=O)(=O)c2ccccc2)c1`, the activation is -2.41% (inactive).
Turning to `CC(C)NC(=O)Nc1ccc2c(c1)C(=O)N([C@@H](C)CO)C[C@H](C)[C@@H](CN(C)C)O2`, the activation is 0.0718% (inactive).
Regarding `CCCOC(=O)C1=C(C)N(CC)C(=O)NC1c1ccccc1Cl` (configuration not stated), the activation was -0.396% (inactive).
